Experimental data taken from PubChem BioAssay.

Test: MRP1 drug-resistance reversers in H69AR cells – cell-based, doxorubicin co-treatment, pilot screen (AID 601)
Details: H69AR cells + 2 uM doxorubicin, CellTiter-Glo, 72 h; measured here: viability with 2 uM doxorubicin; at 10 µM; stronger effect = lower value

| Compound | viability [%] |
| --- | --- |
| Cc1c(CNCc2cccs2)c(C(=O)O)c(C)n1Cc1ccccc1 | 94.2 |
| Cc1ccc(OCC(O)Cn2c(NCCc3ccccc3)nc3c2c(=O)[nH]c(=O)n3C)cc1 (stereo not given) | 99 |
| COC(=O)CN(Cc1ccco1)S(=O)(=O)c1ccccc1 | 80.9 |
| CCc1[nH]nc2c1C1(CCN(C(=O)OCc3ccccc3)CC1)C(C#N)=C(N)O2 | 85.8 |
| Cc1cc(C(=O)Nc2c(C)n(C)n(-c3ccccc3)c2=O)c(C)o1 | 98.4 |
| O=C(NCc1cccs1)c1cc2c(s1)CS(=O)(=O)C2 | 93.8 |
| Cc1cc(C)nc(-n2nc(C)cc2NC(=O)c2ccc(Br)o2)n1 | 83.3 |
| CCOc1ncccc1C(=O)Nc1ccc(Cl)cc1 | 83.2 |
| COc1cccc(NC(=O)C2C3C=CC4(O3)C2C(=O)N(C(C)C)C4C(=O)NC2CCCCC2C)c1 (stereo not given) | 88.1 |
| CCOC(=O)Cc1csc(NC(=O)CSc2nnc(C3CC3)n2C)n1 | 91.5 |
| COc1ccccc1OCCOCCn1cnc2ccccc2c1=O | 91.1 |
| O=C(CN1C(=O)CC(c2ccco2)Sc2ccccc21)Nc1ccc2c(c1)OCCO2 (stereo not given) | 75.1 |
| CCN1CCc2c(C#N)c(N3CCCCC3)nc(NCc3ccccc3)c2C1 | 26.4 |
| Cn1c(=O)c2c(nc(SCC(=O)N3CCCc4ccccc43)n2C)n(C)c1=O | 93.9 |
| Cc1cccc(CC2CC(=O)N(c3ccccc3)C2=O)c1 (stereo not given) | 91.9 |
| CCN(CC)S(=O)(=O)c1cccc(-c2nnc(SCCOc3ccccc3C)o2)c1 | 69.3 |
| COC(=O)c1cccc(NC(=O)CN2CCN(Cc3ccccc3)CC2)c1 | 93.4 |
| CN(C)CCC(c1ccc(Br)cc1)c1ccccn1 (stereo not given) | 91.4 |
| CCCn1c(SCC(=O)NC(=O)NCc2ccco2)n[nH]c1=O | 95.1 |
| Cc1ccc(C2=N/C(=C/N3CCOCC3)C(=O)O2)cc1 | 77.5 |

| Compound | viability [%] |
| --- | --- |
| O=C(NCc1ccco1)c1ccc2c(=O)n(CC3CCCO3)c(=S)[nH]c2c1 (stereo not given) | 86.9 |
| Cc1cc(-c2ccccc2)nnc1NCCN1CCOCC1 | 92.1 |
| CN(C)CCOC(=O)C(c1ccccc1)C1(O)CCCC1 (stereo not given) | 97 |
| CCOC(=O)N1CCC(NC(=O)Cn2ncc3c4ccccc4n(C)c3c2=O)CC1 | 105 |
| COc1cccc(NC(=O)N(Cc2ccco2)C(C)c2cccs2)c1 (stereo not given) | 73 |
| C=CCN=C1SCC(=O)N1S(=O)(=O)c1ccc(C)cc1 | 99.4 |
| Cc1ccc(S(=O)(=O)N2CCN(c3nc(C(C)C)c4c(c3C#N)CC(C)(C)OC4)CC2)cc1 | 70 |
| O=C(O)Cc1ccc(-c2ccccc2)cc1 | 86.4 |
| Cc1ccc2nc(NC(=O)C3CCCN(S(=O)(=O)c4cccc5nonc45)C3)sc2c1 (stereo not given) | 90.8 |
| O=C(NCCCN1CCCC1=O)C1CCN(S(=O)(=O)N2CCOCC2)CC1 | 94.8 |
| CC1CCCC(C)N1CCNC(=O)C1CCN(S(=O)(=O)N2CCCCC2)CC1 (stereo not given) | 90.7 |
| O=C(CSc1nnc(-c2ccccn2)n1Cc1ccccc1)N1CCCC1 | 87.9 |
| C[C@H](CS)C(=O)N1CCC[C@H]1C(=O)O | 91.6 |
| c1ccc(-c2ccc(-c3ccccn3)nn2)nc1 | 69.5 |
| CS(=O)(=O)N(CC(=O)NCc1ccncc1)Cc1ccc(Cl)cc1 | 97.8 |
| O=C(CCn1c(=O)oc2ccccc21)N1CCN(c2ccccc2Cl)CC1 | 66.3 |
| CC(C)Oc1cc2oc(=O)c3c(c2cc1Cl)CCC3 | 78.6 |
| CC(=O)C1=C(NC(=O)c2ccccc2F)C[C@@H]2[C@H]1C2(C)C | 89.5 |
| CCOC(=O)Cn1nnnc1CN(Cc1ccc(OC)cc1)Cc1cc2cc(C)ccc2[nH]c1=O | 94.9 |
| Cc1ccc(CN2C(=O)CCC2C(=O)NCCCN2CCCC(C)C2)cc1 (stereo not given) | 88.4 |

Same assay, conditions: H69AR cells, CellTiter-Glo, 72 h; compound alone cytotoxicity; at 10 µM

| Compound | viability [%] |
| --- | --- |
| Cc1c(CNCc2cccs2)c(C(=O)O)c(C)n1Cc1ccccc1 | 99.8 |
| Cc1ccc(OCC(O)Cn2c(NCCc3ccccc3)nc3c2c(=O)[nH]c(=O)n3C)cc1 (stereo not given) | 93.9 |
| COC(=O)CN(Cc1ccco1)S(=O)(=O)c1ccccc1 | 77.6 |
| CCc1[nH]nc2c1C1(CCN(C(=O)OCc3ccccc3)CC1)C(C#N)=C(N)O2 | 85.2 |
| Cc1cc(C(=O)Nc2c(C)n(C)n(-c3ccccc3)c2=O)c(C)o1 | 110 |
| O=C(NCc1cccs1)c1cc2c(s1)CS(=O)(=O)C2 | 98.1 |
| Cc1cc(C)nc(-n2nc(C)cc2NC(=O)c2ccc(Br)o2)n1 | 71.9 |
| CCOc1ncccc1C(=O)Nc1ccc(Cl)cc1 | 79.8 |
| COc1cccc(NC(=O)C2C3C=CC4(O3)C2C(=O)N(C(C)C)C4C(=O)NC2CCCCC2C)c1 (stereo not given) | 96.9 |
| CCOC(=O)Cc1csc(NC(=O)CSc2nnc(C3CC3)n2C)n1 | 97.9 |
| COc1ccccc1OCCOCCn1cnc2ccccc2c1=O | 87.7 |
| O=C(CN1C(=O)CC(c2ccco2)Sc2ccccc21)Nc1ccc2c(c1)OCCO2 (stereo not given) | 76.9 |
| CCN1CCc2c(C#N)c(N3CCCCC3)nc(NCc3ccccc3)c2C1 | 16.3 |
| Cn1c(=O)c2c(nc(SCC(=O)N3CCCc4ccccc43)n2C)n(C)c1=O | 102 |
| Cc1cccc(CC2CC(=O)N(c3ccccc3)C2=O)c1 (stereo not given) | 102 |
| CCN(CC)S(=O)(=O)c1cccc(-c2nnc(SCCOc3ccccc3C)o2)c1 | 87.9 |
| COC(=O)c1cccc(NC(=O)CN2CCN(Cc3ccccc3)CC2)c1 | 90.5 |
| CN(C)CCC(c1ccc(Br)cc1)c1ccccn1 (stereo not given) | 102 |
| CCCn1c(SCC(=O)NC(=O)NCc2ccco2)n[nH]c1=O | 96.6 |
| Cc1ccc(C2=N/C(=C/N3CCOCC3)C(=O)O2)cc1 | 90.6 |

| Compound | viability [%] |
| --- | --- |
| O=C(NCc1ccco1)c1ccc2c(=O)n(CC3CCCO3)c(=S)[nH]c2c1 (stereo not given) | 94.4 |
| Cc1cc(-c2ccccc2)nnc1NCCN1CCOCC1 | 89.7 |
| CN(C)CCOC(=O)C(c1ccccc1)C1(O)CCCC1 (stereo not given) | 102 |
| CCOC(=O)N1CCC(NC(=O)Cn2ncc3c4ccccc4n(C)c3c2=O)CC1 | 97.5 |
| COc1cccc(NC(=O)N(Cc2ccco2)C(C)c2cccs2)c1 (stereo not given) | 89.8 |
| C=CCN=C1SCC(=O)N1S(=O)(=O)c1ccc(C)cc1 | 113 |
| Cc1ccc(S(=O)(=O)N2CCN(c3nc(C(C)C)c4c(c3C#N)CC(C)(C)OC4)CC2)cc1 | 79.6 |
| O=C(O)Cc1ccc(-c2ccccc2)cc1 | 85.7 |
| Cc1ccc2nc(NC(=O)C3CCCN(S(=O)(=O)c4cccc5nonc45)C3)sc2c1 (stereo not given) | 76 |
| O=C(NCCCN1CCCC1=O)C1CCN(S(=O)(=O)N2CCOCC2)CC1 | 100 |
| CC1CCCC(C)N1CCNC(=O)C1CCN(S(=O)(=O)N2CCCCC2)CC1 (stereo not given) | 104 |
| O=C(CSc1nnc(-c2ccccn2)n1Cc1ccccc1)N1CCCC1 | 98.8 |
| C[C@H](CS)C(=O)N1CCC[C@H]1C(=O)O | 99.8 |
| c1ccc(-c2ccc(-c3ccccn3)nn2)nc1 | 59.4 |
| CS(=O)(=O)N(CC(=O)NCc1ccncc1)Cc1ccc(Cl)cc1 | 98.3 |
| O=C(CCn1c(=O)oc2ccccc21)N1CCN(c2ccccc2Cl)CC1 | 11.2 |
| CC(C)Oc1cc2oc(=O)c3c(c2cc1Cl)CCC3 | 98.2 |
| CC(=O)C1=C(NC(=O)c2ccccc2F)C[C@@H]2[C@H]1C2(C)C | 91.3 |
| CCOC(=O)Cn1nnnc1CN(Cc1ccc(OC)cc1)Cc1cc2cc(C)ccc2[nH]c1=O | 94.3 |
| Cc1ccc(CN2C(=O)CCC2C(=O)NCCCN2CCCC(C)C2)cc1 (stereo not given) | 97.4 |
